The results in this text go back to PubChem BioAssay.

Structures are written as SMILES. A number with no mark means an inactive call. For some of these results: Potency and affinity values are given separately. Calls of active or inactive are those of the source. Unless noted, the rule behind the calls is not given here.

The nature of experiment [1]: antimalarial activity against Dd2 strain (AID 2302;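 active = growth inhibition above 50% at the single 2 µM test dose, taken to imply half-maximal potency below 2 µM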;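 note: 0% = DMSO untreated growth and 100% = chloroquine plus artemisinin killed control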). Particulars: P. falciparum Dd2 in RBCs, LDH growth readout, 72 h; at 2 µM; stronger effect = higher value.
Experiment [2] can be described thus: human hepatoma cell viability loss – ATP luminescence, cytotoxicity control for P. falciparum antimalarial project, primary screen (AID 2303;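 active = inhibition above 50%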;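 note: 0% = DMSO wells and 100% = digitonin-killed cells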). As to conditions: HepG2 viability, 24-48 h, at 10 µM, stronger effect = higher value.
The target of experiment [3] is L-lactate dehydrogenase (Plasmodium falciparum (isolate CDC / Honduras)) (UniProt Q27743). The experiment can be described thus: PfLDH activity inhibition – cell lysate, 3D7 strain, counter-screen for P. falciparum growth inhibition project (AID 2304).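 Note: 0% = vehicle and 100% = reference inhibitor.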 As to conditions: P. falciparum 3D7 crude extract, LDH APAD/NBT absorbance; at 2 µM; stronger effect = higher value.
L-lactate dehydrogenase (Plasmodium falciparum (isolate CDC / Honduras)), sequence (Q27743 whole entry, looked up): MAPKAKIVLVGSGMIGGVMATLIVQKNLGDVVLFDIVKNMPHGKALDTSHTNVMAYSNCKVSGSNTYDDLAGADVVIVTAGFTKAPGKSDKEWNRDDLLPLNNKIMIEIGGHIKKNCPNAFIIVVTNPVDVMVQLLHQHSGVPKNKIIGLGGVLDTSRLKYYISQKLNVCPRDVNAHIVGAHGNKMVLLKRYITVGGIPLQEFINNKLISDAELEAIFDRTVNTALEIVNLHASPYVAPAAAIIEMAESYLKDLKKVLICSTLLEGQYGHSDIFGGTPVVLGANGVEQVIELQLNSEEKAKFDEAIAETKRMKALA
Experiment [4] can be described thus: inhibition of 3D7 malaria parasite growth – strain 3D7 (AID 2306).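 Note: 0% = DMSO wells and 100% = chloroquine plus artemisinin control wells.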 As to conditions: P. falciparum 3D7 erythrocytic growth, LDH absorbance, 72 h; at 2 µM; stronger effect = higher value.
Experiment [5] addresses Calcium-dependent protein kinase 1 (Plasmodium falciparum (isolate 3D7)) (UniProt P62344). The experiment can be described thus: PfCDPK1 kinase inhibitors, biochemical, TCAMS library (AID 1159585; cut-off not given, nearly all actives have IC50 up to about 0.98 µM;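 note: inhibitors leave more ATP so luminescence rises with inhibition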). As to conditions: recombinant PfCDPK1, Kinase-Glo ATP depletion luminescence.
In experiment [6] the target is Plasmodium falciparum protein kinase 6 (PK6, PF3D7_1337100) (UniProt Q8IDW1). As to the kind of experiment: PfPK6 kinase inhibitors, biochemical, TCAMS library (AID 1159586). Particulars: recombinant PfPK6, Kinase-Glo ATP depletion luminescence.
Plasmodium falciparum protein kinase 6 (PK6, PF3D7_1337100), sequence (Q8IDW1 1-305): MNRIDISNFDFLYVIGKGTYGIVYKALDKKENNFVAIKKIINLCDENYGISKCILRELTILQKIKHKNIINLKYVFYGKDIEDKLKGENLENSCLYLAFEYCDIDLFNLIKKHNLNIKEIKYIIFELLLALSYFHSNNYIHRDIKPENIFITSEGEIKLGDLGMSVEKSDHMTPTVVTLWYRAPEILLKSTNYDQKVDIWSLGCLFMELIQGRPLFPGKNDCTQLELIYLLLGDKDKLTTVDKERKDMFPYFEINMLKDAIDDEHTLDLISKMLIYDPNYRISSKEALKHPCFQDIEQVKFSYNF
The target in experiment [7] is Protein kinase 7 (PK7), Plasmodium falciparum 3D7 (PF3D7_0213400) (UniProt Q7YTF7). As to the kind of experiment: inhibition of Plasmodium PK7 catalytic activity – biochemical, TCAMS antimalarial set, Kinase-Glo luminescence (AID 1159587). Particulars: recombinant PfPK7, Kinase-Glo ATP depletion luminescence.
Protein kinase 7 (PK7), Plasmodium falciparum 3D7 (PF3D7_0213400), sequence (Q7YTF7 1-343): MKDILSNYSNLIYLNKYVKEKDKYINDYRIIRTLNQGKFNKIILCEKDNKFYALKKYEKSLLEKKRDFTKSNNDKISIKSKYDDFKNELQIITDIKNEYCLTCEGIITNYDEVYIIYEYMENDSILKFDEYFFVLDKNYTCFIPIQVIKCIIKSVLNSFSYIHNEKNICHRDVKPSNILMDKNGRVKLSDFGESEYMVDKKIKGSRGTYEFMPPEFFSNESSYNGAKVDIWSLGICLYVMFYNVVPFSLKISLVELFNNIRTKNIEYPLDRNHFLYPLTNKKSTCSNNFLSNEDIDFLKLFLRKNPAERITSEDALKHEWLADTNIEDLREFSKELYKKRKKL
The target in experiment [8] is Calcium-dependent protein kinase 4 (Plasmodium falciparum (isolate 3D7)) (UniProt Q8IBS5). The experiment can be described thus: PfCDPK4 kinase inhibitors, biochemical, TCAMS library (AID 1159588; cut-off not given, nearly all actives have IC50 up to about 0.91 µM). Particulars: recombinant PfCDPK4, Kinase-Glo ATP depletion luminescence.
Calcium-dependent protein kinase 4 (Plasmodium falciparum (isolate 3D7)), sequence (Q8IBS5 whole entry, looked up): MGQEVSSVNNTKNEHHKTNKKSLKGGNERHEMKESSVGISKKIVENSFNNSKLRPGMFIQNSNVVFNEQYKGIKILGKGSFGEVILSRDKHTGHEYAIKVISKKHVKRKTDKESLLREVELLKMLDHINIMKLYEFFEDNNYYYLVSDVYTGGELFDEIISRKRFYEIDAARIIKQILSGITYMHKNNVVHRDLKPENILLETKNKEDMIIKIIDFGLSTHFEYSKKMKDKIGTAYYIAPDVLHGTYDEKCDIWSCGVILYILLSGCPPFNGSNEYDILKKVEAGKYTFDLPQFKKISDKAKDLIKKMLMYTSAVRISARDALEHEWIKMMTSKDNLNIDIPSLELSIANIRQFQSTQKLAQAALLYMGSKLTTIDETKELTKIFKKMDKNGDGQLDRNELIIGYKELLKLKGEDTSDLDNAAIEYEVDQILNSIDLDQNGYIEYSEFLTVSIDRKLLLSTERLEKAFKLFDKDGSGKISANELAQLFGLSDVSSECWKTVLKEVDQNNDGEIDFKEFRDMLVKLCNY

Calcium-dependent protein kinase 1 (Plasmodium falciparum (isolate 3D7)), sequence (P62344 whole entry, looked up): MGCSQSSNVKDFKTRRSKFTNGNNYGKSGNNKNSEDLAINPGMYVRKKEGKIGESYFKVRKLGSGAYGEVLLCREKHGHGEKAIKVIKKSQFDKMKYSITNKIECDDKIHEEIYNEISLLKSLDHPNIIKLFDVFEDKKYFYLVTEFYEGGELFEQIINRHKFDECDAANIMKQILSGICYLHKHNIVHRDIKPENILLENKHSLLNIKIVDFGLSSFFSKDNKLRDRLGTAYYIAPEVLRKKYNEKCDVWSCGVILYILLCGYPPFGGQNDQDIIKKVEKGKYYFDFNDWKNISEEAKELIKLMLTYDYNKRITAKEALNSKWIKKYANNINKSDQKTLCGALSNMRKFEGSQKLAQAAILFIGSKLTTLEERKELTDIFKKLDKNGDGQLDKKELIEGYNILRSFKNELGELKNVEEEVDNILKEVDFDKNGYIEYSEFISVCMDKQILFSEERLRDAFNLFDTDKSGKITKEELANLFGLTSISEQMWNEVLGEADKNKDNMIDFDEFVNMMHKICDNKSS

Consider `Cc1cc(CN2CCCN(c3ccc4c(c3)CCN(Cc3ccc(-c5ncc[nH]5)cc3)CC4)CC2)n(C)n1`, for which the growth inhibition in experiment [1] is 8%; in experiment [4], 86% (active). The inhibition in experiment [2] and in experiment [3] was 5% each time. Also, the result in experiment [5], in experiment [6], in experiment [7] and in experiment [8] was inactive.

As for `C=Cc1ccc(-c2c(C)[nH]c(C)c(Br)c2=O)cc1`, the growth inhibition in experiment [1] is 96% (active); in experiment [4], 98% (active). Also, the inhibition in experiment [2] is -2%; in experiment [3], -3%. In addition, the outcome in experiment [5], in experiment [6], in experiment [7] and in experiment [8] was inactive.

For the compound `Cc1nnsc1C(=O)Nc1cccc(-c2ccc(-c3nc4ccccc4[nH]3)s2)c1`, the growth inhibition was 13% in experiment [1] and 89% (active) in experiment [4]. Further, the inhibition in experiment [2] was 55% (active); in experiment [3], -3%. The result in experiment [5], in experiment [6], in experiment [7] and in experiment [8] was inactive.

Turning to `CCCCN1CCN(CC(O)CNC(=O)Nc2ccc(Cl)cc2)CC1` (stereo not given), the growth inhibition in experiment [1] was 99% (active); in experiment [4], 101% (active). In addition, the figures for the inhibition in experiment [2] and in experiment [3] were 17% and -3%, respectively. For the same compound, the result in experiment [5], in experiment [6], in experiment [7] and in experiment [8] was inactive.

For the compound `COc1cc(OC)cc(C(=O)N2CCOC(CCN3CCC(c4ccccc4)CC3)(c3ccc(Cl)c(Cl)c3)C2)c1` (stereo not given), the growth inhibition is 61% (active) in experiment [1] and 85% (active) in experiment [4]. The figures for the inhibition in experiment [2] and in experiment [3] were 13% and 1%, respectively. In addition, the result in experiment [5], in experiment [6], in experiment [7] and in experiment [8] was inactive.

For the compound `COc1cccc2cc(C(=O)N[C@@H](CC(C)C)C(=O)N[C@H](/C=N/NC(=O)c3ccccc3)Cc3cnc[nH]3)oc12`, the growth inhibition in experiment [1] is 90% (active); in experiment [4], 99% (active). The values for the inhibition in experiment [2] and in experiment [3] were 3% and -6%, respectively. The result in experiment [5], in experiment [6], in experiment [7] and in experiment [8] was inactive.

For the compound `CS(=O)(=O)CCOCc1ccc(-c2ccc3ncnc(Nc4ccc(OCc5cccc(F)c5)c(Cl)c4)c3c2)o1`, the growth inhibition is 43% in experiment [1] and 96% (active) in experiment [4]. The inhibition was 1% in experiment [2] and 5% in experiment [3]. Further, the result in experiment [5], in experiment [6], in experiment [7] and in experiment [8] was inactive.

On to `O=C(C=Cc1ccccc1)Nc1ccc(C#CC=Cc2ccc(NC(=O)C=Cc3ccccc3)cc2)cc1`, for which the growth inhibition in experiment [1] was 3%; in experiment [4], 100% (active). In addition, the inhibition is 26% in experiment [2] and 1% in experiment [3]. Besides, the result in experiment [5], in experiment [6], in experiment [7] and in experiment [8] was inactive.

Take `COc1ccc(-c2cccc(NC(=O)c3cccc(Cl)c3)c2)cc1CN1CCC(O)CC1`: the values for the growth inhibition in experiment [1] and in experiment [4] were 16% and 98% (active), respectively. Also, the inhibition in experiment [2] was 38%; in experiment [3], 5%. Besides, the result in experiment [5], in experiment [6], in experiment [7] and in experiment [8] was inactive.

On to `Cc1[nH]c2ccccc2c1C(=O)CSc1nn(-c2ccccc2)c(=S)s1`, for which the growth inhibition is 99% (active) in experiment [1] and 100% (active) in experiment [4]. In addition, the inhibition in experiment [2] is -6%; in experiment [3], -1%. Also, the result in experiment [5], in experiment [6], in experiment [7] and in experiment [8] was inactive.

Take `Cc1cc(C(F)(F)F)nn1-c1ccc(NC(=O)c2ccco2)cc1`: the growth inhibition was 93% (active) in experiment [1] and 94% (active) in experiment [4]. The inhibition was 14% in experiment [2] and -3% in experiment [3]. The outcome in experiment [5], in experiment [6], in experiment [7] and in experiment [8] was inactive.

`N#Cc1ccccc1C(=O)N(Cc1cncn1Cc1cccc(F)c1)CC1CC1`: the figures for the growth inhibition in experiment [1] and in experiment [4] were 92% (active) and 101% (active), respectively. In addition, the inhibition was 0% in experiment [2] and -1% in experiment [3]. Besides, the result in experiment [5], in experiment [6], in experiment [7] and in experiment [8] was inactive.

On to `O=C(/C=C/c1ccc(C(F)(F)F)cc1)NCCCCCN1CCCN(C(=O)Nc2ccc(F)c(Cl)c2)CC1`, for which the growth inhibition in experiment [1] was 33%; in experiment [4], 101% (active). Further, the figures for the inhibition in experiment [2] and in experiment [3] were 33% and 0%, respectively. Besides, the result in experiment [5], in experiment [6], in experiment [7] and in experiment [8] was inactive.

In the case of `COc1ccc(-n2nc(C)c3c2NC(=O)CC3c2ccccc2OCc2ccc(F)cc2)cc1` (stereo not given), the growth inhibition in experiment [1] was 65% (active); in experiment [4] it was 93% (active). The inhibition is 53% (active) in experiment [2] and 7% in experiment [3]. The outcome in experiment [5], in experiment [6], in experiment [7] and in experiment [8] was inactive.

Consider `COc1cc(Br)ccc1N1CCN(CCCCNC(=O)c2ccc(NC(=O)c3ccc(Cl)cc3)cc2)CC1`, for which the figures for the growth inhibition in experiment [1] and in experiment [4] were 33% and 96% (active), respectively. In addition, the inhibition is 55% (active) in experiment [2] and 1% in experiment [3]. Further, the outcome in experiment [5], in experiment [6], in experiment [7] and in experiment [8] was inactive.

Regarding `CCOC(=O)c1ccc(OCCOc2ccccc2)cc1`, the results for the growth inhibition in experiment [1] and in experiment [4] were -3% and 99% (active), respectively. Besides, the inhibition is 63% (active) in experiment [2] and -1% in experiment [3]. Further, the outcome in experiment [5], in experiment [6], in experiment [7] and in experiment [8] was inactive.

For `CC(c1cccc(S(=O)(=O)NCc2ccc(Cl)cc2Cl)c1)N1CCC(N2CCCCC2)CC1` (stereo not given), the figures for the growth inhibition in experiment [1] and in experiment [4] were 40% and 100% (active), respectively. Besides, the inhibition in experiment [2] is 36%; in experiment [3], -2%. Further, the result in experiment [5], in experiment [6], in experiment [7] and in experiment [8] was inactive.

`CC(C)(C)Cn1cc(-c2ccc(C(=O)NCCc3ccc(S(C)(=O)=O)cc3)cc2)c(N)n1` (tested in a mixture with another compound): the growth inhibition is 10% in experiment [1] and 86% (active) in experiment [4]. Besides, the inhibition is 7% in experiment [2] and -1% in experiment [3]. Also, the outcome in experiment [5], in experiment [6], in experiment [7] and in experiment [8] was inactive.

With `S=C(NN=Cc1ccccn1)Nc1ccc2c(c1)OCCO2`, the growth inhibition in experiment [1] is 33%; in experiment [4], 82% (active). Besides, the figures for the inhibition in experiment [2] and in experiment [3] were 55% (active) and 6%, respectively. Also, the outcome in experiment [5], in experiment [6], in experiment [7] and in experiment [8] was inactive.

Take `Cc1ccc(C(C)C)c(Oc2ccc3nc(N)nc(N)c3c2)c1`: the growth inhibition is 33% in experiment [1] and 96% (active) in experiment [4]. Also, the results for the inhibition in experiment [2] and in experiment [3] were 61% (active) and 2%, respectively. Also, the result in experiment [5], in experiment [6], in experiment [7] and in experiment [8] was inactive.
